Results reported in PubChem BioAssay.
Results filed as inconclusive are left out. Active and inactive are the calls of the source.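 How the source made its calls, unless noted: active means normalized viability below 100% at a tested concentration; inactive means the rest.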

Assays:
[1] = growth inhibition of DIPG glioma cells, dose response, cell-based, SU-DIPG-XVII, MIPE5.0, CellTiter-Glo, qHTS (AID 1347060; cut-off not given, nearly all actives have AC50 up to about 26 µM;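 on AC50: cells exposed to compound for 48 hours before viability readout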); conditions: SU-DIPG-XVII viability, CellTiter-Glo ATP luminescence
[2] = growth inhibition of DIPG glioma cells, dose response, cell-based, SU-DIPG-XIII, MIPE4.0, CellTiter-Glo, qHTS (AID 1347061; cut-off not given, nearly all actives have AC50 up to about 37 µM;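 further: cells exposed to compound for 48 hours before readout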); conditions: SU-DIPG-XIII viability, CellTiter-Glo ATP luminescence
[3] = growth inhibition of DIPG glioma cells, dose response, cell-based, JHH-DIPG-1, MIPE4.0, CellTiter-Glo, qHTS (AID 1347062; cut-off not given, nearly all actives have AC50 up to about 27 µM;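 on AC50: cells exposed to compound for two days before readout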); conditions: JHH-DIPG-1 viability, CellTiter-Glo ATP luminescence
[4] = growth inhibition of DIPG glioma cells, dose response, cell-based, SU-DIPG-IV, MIPE4.0, CellTiter-Glo, qHTS (AID 1347063; cut-off not given, nearly all actives have AC50 up to about 30 µM;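 further: compound exposure lasted 48 hours before the viability readout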); conditions: SU-DIPG-IV viability, CellTiter-Glo ATP luminescence
[5] = viability loss in pontine glioma line – cell-based, SU-DIPG-XXV, MIPE5.0, CellTiter-Glo, qHTS, dose response (AID 1347065; cut-off not given, nearly all actives have AC50 up to about 26 µM;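 further: cells exposed to compound for 48 hours before ATP readout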); conditions: CellTiter-Glo ATP luminescence
[6] = SU-DIPG-VI glioma cell viability, MIPE4.0 library, CellTiter-Glo luminescence, qHTS (AID 1347066; cut-off not given, nearly all actives have AC50 up to about 30 µM;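 further: cells exposed to compound for 48 hours before readout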); conditions: CellTiter-Glo ATP luminescence
[7] = JHH-DIPG-1 glioma cell viability, MIPE5.0 library, CellTiter-Glo luminescence, qHTS (AID 1347067; cut-off not given, nearly all actives have AC50 up to about 26 µM;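 further: cells exposed to compound for 48 hours before readout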); conditions: JHH-DIPG-1 glioma viability, CellTiter-Glo ATP luminescence
[8] = sensitizers of A549 cells to miR-34 induction, primary screen, imaging, A549 dox-inducible miR-34, nuclei and caspase counts (AID 1347080;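 active means compounds whose cell count with miR-34 switched on is under 0.7 times the count with it off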); conditions: A549 miR-34 inducible, Hoechst nuclei count, 48 h
[9] = modifiers of HSF1 nuclear foci, imaging, Selleck Cancer Library (AID 1347162; in the data active means plate-normalised HSF1 focus index below about 0.46); conditions: human cells, at 10 µM; SSMD: measured here: HSF1 foci SSMD mean; cell count: measured here: cell number; plate-normalised HSF1 focus index: stronger effect = lower value
[10] = survival rescue of mitochondrial mutant cells in low glucose, primary screen, MELAS cybrids, Rieske KO mouse fibroblasts, CellTiter-Glo (AID 1508586;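 active means mean z-score across replicates of 1.96 or higher in either the MELAS or the Rieske mutant cell line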;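 further: z relative to plate mean and SD of compound and empty wells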)
[11] = ovarian cancer cell viability with rucaparib, profiling panel, oncology-focused library, rucaparib conditional (AID 1508598); conditions: patient-derived ovarian cancer cells, CellTiter-Glo viability, 144 h, stronger effect = lower value
[12] = LFS_MB_P medulloblastoma growth inhibition, cell-based, chromothripsis tumors, cisplatin or BGB combos (AID 1671449; in the data active means inhibition above about 80%;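 further: cells exposed for 96 hours; 0% = vehicle DMSO and 100% = killing by high DMSO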); conditions: LFS_MB_P medulloblastoma cells
[13] = HDN33 neuroblastoma growth inhibition, cell-based, chromothripsis tumors, cisplatin or BGB combos (AID 1671450; in the data active means inhibition above about 80%;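 further: cells exposed to compound for four days; 0% = vehicle DMSO and 100% = cell killing by high DMSO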); conditions: HDN33 neuroblastoma cells, stronger effect = higher value
[14] = ICB984 medulloblastoma cell growth inhibition, synergistic combos for chromothripsis tumors, cisplatin or BGB combos (AID 1671451; call rule not given here;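 further: cells exposed for 96 hours before readout; 0% = vehicle DMSO and 100% = killing by high DMSO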); conditions: ICB984 medulloblastoma cells, drug combinations, stronger effect = higher value
[15] = HTB85 osteosarcoma cell growth inhibition, synergistic combos for chromothripsis tumors, BGB or cisplatin IC20 combos (AID 1671453; in the data active means inhibition above about 80%;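 further: cells exposed for 96 hours before readout; 0% = vehicle DMSO and 100% = high DMSO killing control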); conditions: HTB85 osteosarcoma cells, drug combinations, stronger effect = higher value
[16] = MDA-MB-436 breast carcinoma cell growth inhibition, synergistic combos for chromothripsis tumors, BGB or cisplatin combos (AID 1671458; call rule not given here;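 further: cells exposed for 96 hours; 0% = vehicle DMSO and 100% = killing by high DMSO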); conditions: MDA-MB-436 breast carcinoma growth inhibition, drug combinations, stronger effect = higher value
[17] = growth inhibition of BT084 medulloblastoma cells, cell-based, ICGC_MB145, cisplatin and BGB IC40 combos (AID 1671461; in the data active means inhibition above about 80%;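 further: cells exposed to drugs for 96 hours; 0% = vehicle DMSO and 100% = high DMSO full killing control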); conditions: drug combinations, stronger effect = higher value
[18] = growth inhibition of RCMB18 medulloblastoma cells, cell-based, cisplatin and BGB IC40 combos (AID 1671462; in the data active means inhibition above about 80%;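 further: cells exposed to compound for four days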); conditions: stronger effect = higher value
[19] = SU-DIPG-XXV glioma cell viability, MIPE5.0 library, qHTS (AID 1347068; cut-off not given, nearly all actives have IC50 up to about 30 µM;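 on IC50: cells exposed to compound for 48 hours before viability readout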)

Structure (SMILES): CN(C)Cc1c(C(=O)NCCOc2ccc(C(=O)NO)cc2)oc2ccccc12
- AC50 [1]: 4.17 µM (active)
- AC50 [2]: 4.69 µM (active)
- AC50 [3]: 0.935 µM (active)
- AC50 [4]: 3.32 µM (active)
- AC50 [5]: 0.833 µM (active)
- AC50 [6]: 2.96 µM (active)
- AC50 [7]: 0.934 µM (active)
- fold change ([8]; stronger effect = lower value, cell number ratio, induced over uninduced): 1.4 (inactive)
- fold change ([8]; measured here: relative caspase fold change +Dox/-Dox): 0.9
- cell count ([8]; measured here: total cells with miR-34 induction, stronger effect = lower value): 1280
- cell count ([8]; measured here: total cells without miR-34 induction): 916
- SSMD [9]: 0.722
- cell count [9]: 7540
- plate-normalised HSF1 focus index [9]: 1.05 (inactive)
- z-score ([10]; MELAS cybrid survival, CellTiter-Glo 48 h, stronger effect = higher value): 0.162 (inactive)
- z-score ([10]; Rieske KO mouse fibroblast survival, CellTiter-Glo 72 h): -1.7
- viability ([11]; at 0.000305 µM, OCI-C5x cells, with rucaparib 10 µM, 100% = cells with rucaparib alone): 130% (inactive)
- viability ([11]; at 0.000305 µM, OCI-C5x cells, without rucaparib): 128% (inactive)
- viability ([11]; at 0.000305 µM, OCI-P5x cells, with rucaparib 20 µM, 100% = cells with rucaparib alone): 105% (inactive)
- viability ([11]; at 0.000305 µM, OCI-P5x cells, without rucaparib): 104% (inactive)
- viability ([11]; at 0.00122 µM, OCI-C5x cells, with rucaparib 10 µM, 100% = cells with rucaparib alone): 129% (inactive)
- viability ([11]; at 0.00122 µM, OCI-C5x cells, without rucaparib): 123% (inactive)
- viability ([11]; at 0.00122 µM, OCI-P5x cells, with rucaparib 20 µM, 100% = cells with rucaparib alone): 103% (inactive)
- viability ([11]; at 0.00122 µM, OCI-P5x cells, without rucaparib): 104% (inactive)
- viability ([11]; at 0.00488 µM, OCI-C5x cells, with rucaparib 10 µM, 100% = cells with rucaparib alone): 144% (inactive)
- viability ([11]; at 0.00488 µM, OCI-C5x cells, without rucaparib): 128% (inactive)
- viability ([11]; at 0.00488 µM, OCI-P5x cells, with rucaparib 20 µM, 100% = cells with rucaparib alone): 97.2% (active)
- viability ([11]; at 0.00488 µM, OCI-P5x cells, without rucaparib): 101% (inactive)
- viability ([11]; at 0.0195 µM, OCI-C5x cells, with rucaparib 10 µM, 100% = cells with rucaparib alone): 118% (inactive)
- viability ([11]; at 0.0195 µM, OCI-C5x cells, without rucaparib): 131% (inactive)
- viability ([11]; at 0.0195 µM, OCI-P5x cells, with rucaparib 20 µM, 100% = cells with rucaparib alone): 81.2% (active)
- viability ([11]; at 0.0195 µM, OCI-P5x cells, without rucaparib): 97.1% (active)
- viability ([11]; at 0.0781 µM, OCI-C5x cells, with rucaparib 10 µM, 100% = cells with rucaparib alone): 121% (inactive)
- viability ([11]; at 0.0781 µM, OCI-C5x cells, without rucaparib): 138% (inactive)
- viability ([11]; at 0.0781 µM, OCI-P5x cells, with rucaparib 20 µM, 100% = cells with rucaparib alone): 91.6% (active)
- viability ([11]; at 0.0781 µM, OCI-P5x cells, without rucaparib): 104% (inactive)
- viability ([11]; at 0.313 µM, OCI-C5x cells, with rucaparib 10 µM, 100% = cells with rucaparib alone): 123% (inactive)
- viability ([11]; at 0.313 µM, OCI-C5x cells, without rucaparib): 132% (inactive)
- viability ([11]; at 0.313 µM, OCI-P5x cells, with rucaparib 20 µM, 100% = cells with rucaparib alone): 69.9% (active)
- viability ([11]; at 0.313 µM, OCI-P5x cells, without rucaparib): 79.9% (active)
- viability ([11]; at 1.25 µM, OCI-C5x cells, with rucaparib 10 µM, 100% = cells with rucaparib alone): 135% (inactive)
- viability ([11]; at 1.25 µM, OCI-C5x cells, without rucaparib): 150% (inactive)
- viability ([11]; at 1.25 µM, OCI-P5x cells, with rucaparib 20 µM, 100% = cells with rucaparib alone): 82.3% (active)
- viability ([11]; at 1.25 µM, OCI-P5x cells, without rucaparib): 77.6% (active)
- viability ([11]; at 5 µM, OCI-C5x cells, with rucaparib 10 µM, 100% = cells with rucaparib alone): 8.92% (active)
- viability ([11]; at 5 µM, OCI-C5x cells, without rucaparib): 7.82% (active)
- viability ([11]; at 5 µM, OCI-P5x cells, with rucaparib 20 µM, 100% = cells with rucaparib alone): 5.56% (active)
- viability ([11]; at 5 µM, OCI-P5x cells, without rucaparib): 34% (active)
- inhibition ([12]; at 0.5 µM, stronger effect = higher value): 21.6% (inactive)
- inhibition ([12]; measured here: combination with BGB IC20, at 0.005 µM): -27.6%
- inhibition ([12]; measured here: combination with BGB IC40, at 0.005 µM): -6.96%
- inhibition ([12]; measured here: combination with BGB IC40, at 0.05 µM): 9.02%
- inhibition ([12]; measured here: combination with cisplatin, at 0.5 µM, stronger effect = higher value): 46.7%
- inhibition ([12]; measured here: combination with cisplatin, at 5 µM, stronger effect = higher value): 110%
- inhibition ([13]; BGB combo, at 5 µM): 99.4%
- inhibition ([13]; at 0.5 µM): 78.8% (inactive)
- inhibition ([13]; cisplatin combo, at 5 µM): 99.8%
- inhibition ([13]; measured here: with BGB IC20 combination, at 0.5 µM): 69%
- inhibition ([13]; measured here: with cisplatin IC20 combination, at 0.5 µM): 82.8%
- inhibition ([13]; single agent, at 5 µM): 99.8%
- inhibition ([14]; BGB IC20 combo, at 0.005 µM): 27.4%
- inhibition ([14]; BGB IC40 combo, at 0.005 µM): 31.8%
- inhibition ([14]; BGB IC40 combo, at 0.05 µM): 93.6%
- inhibition ([14]; at 0.5 µM): -23.7% (inactive)
- inhibition ([14]; cisplatin combo, at 0.05 µM): 93.4%
- inhibition ([14]; cisplatin combo, at 0.5 µM): -34.8%
- inhibition ([14]; cisplatin combo, at 5 µM): -32%
- inhibition ([14]; measured here: 5 uM single agent, at 5 µM): -19.3%
- inhibition ([15]; at 0.5 µM): 87.5% (active)
- inhibition ([15]; measured here: with BGB IC20, at 0.5 µM): 87.4%
- inhibition ([15]; measured here: with BGB IC20, at 5 µM): 99.8%
- inhibition ([15]; measured here: with cisplatin IC20, at 0.5 µM): 90.7%
- inhibition ([15]; measured here: with cisplatin IC20, at 5 µM): 99.9%
- inhibition ([15]; single agent, at 5 µM): 99.8%
- inhibition ([16]; at 0.5 µM): 43.7% (inactive)
- inhibition ([16]; measured here: BGB combination, at 0.5 µM): 36%
- inhibition ([16]; measured here: BGB combination, at 5 µM): 60%
- inhibition ([16]; measured here: cisplatin combination, at 0.5 µM): 42%
- inhibition ([16]; measured here: cisplatin combination, at 5 µM): 69.4%
- inhibition ([17]; at 0.5 µM): 52% (inactive)
- inhibition ([17]; cisplatin combination, at 0.5 µM): 79.4%
- inhibition ([17]; cisplatin combination, at 5 µM): 101%
- inhibition ([17]; measured here: BGB IC40 combination 0.05 uM, at 0.05 µM): 30.2%
- inhibition ([17]; single agent, at 5 µM): 108%
- inhibition ([18]; at 0.5 µM): 47.1% (inactive)
- inhibition ([18]; cisplatin combo, at 5 µM): 96.9%
- inhibition ([18]; measured here: BGB IC40 combination, at 0.05 µM): 20.1%
- inhibition ([18]; measured here: combination with cisplatin, at 0.5 µM): 58.8%
- inhibition ([18]; single agent, at 5 µM): 92.2%

Structure (SMILES): Cc1[nH]nc2ccc(-c3cncc(OC[C@@H](N)Cc4ccccc4)c3)cc12
- AC50 [1]: 1.66 µM (active)
- AC50 [2]: 4.69 µM (active)
- AC50 [3]: 1.18 µM (active)
- AC50 [4]: 2.64 µM (active)
- AC50 [5]: 1.48 µM (active)
- AC50 [6]: 10.5 µM (active)
- AC50 [7]: 1.48 µM (active)
- IC50 [19]: 1.66 µM (active)

Structure (SMILES): CC(=O)N[C@H]1[C@H](O[C@@H]2c3ccc(c(Cl)c3)Oc3cc4cc(c3O[C@@H]3O[C@H](CO)[C@@H](O)[C@H](O)[C@H]3NC(=O)CCCCCCCC(C)C)Oc3ccc(cc3Cl)C[C@H]3NC(=O)[C@H](N)c5ccc(O)c(c5)Oc5cc(O)cc(c5)[C@H](NC3=O)C(=O)N[C@H]4C(=O)N[C@H]3C(=O)N[C@@H]2C(=O)N[C@@H](C(=O)O)c2cc(O)cc(O[C@H]4O[C@H](CO)[C@@H](O)[C@H](O)[C@@H]4O)c2-c2cc3ccc2O)O[C@H](CO)[C@@H](O)[C@@H]1O
- outcome [1]: inactive
- outcome [2]: inactive
- outcome [3]: inactive
- outcome [4]: inactive
- outcome [5]: inactive
- outcome [6]: inactive
- outcome [7]: inactive
- outcome [19]: inactive
